From PubChem BioAssay (NCI)
This is part of a sample that, as a whole, favours compounds with a hit. Of some 79,000 tested, about 15% had one in any assay. Values without a mark were called inactive. Activity calls are given as the source filed them. No stated cut-off is given here; in the data, active means growth inhibition above about 70%; inactive means the rest.

Experiments:
[1] = NCI Yeast Anticancer Drug Screen. Data for the rad50 strain (AID 155);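 further: 0% = growth of vehicle-only cultures of the same strain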; details: S. cerevisiae rad50 strain growth inhibition, active compounds read high
Procedure, shortened: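 Relative growth inhibition (compound vs vehicle) was measured in yeast with a defined repair-gene alteration.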

[2] = NCI Yeast Anticancer Drug Screen. Data for the mec2-1 strain (AID 157); details: S. cerevisiae mec2-1 strain, active compounds read high
Procedure, shortened: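 Each compound was tested on mec2-1 yeast, a strain altered in DNA damage repair or cell cycle control. Growth inhibition is reported relative to vehicle.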

[3] = NCI Yeast Anticancer Drug Screen. Data for the sgs1 mgt1 strain (AID 161);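 further: 0% = growth of cultures given vehicle only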; details: S. cerevisiae sgs1 mgt1 strain, active compounds read high
Procedure, shortened: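 Genetically altered yeast, compound exposure, growth inhibition relative to vehicle.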

[4] = NCI Yeast Anticancer Drug Screen. Data for the cln2 rad14 strain (AID 165);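 further: 0% = growth equal to vehicle treated cultures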; details: S. cerevisiae cln2 rad14 strain, active compounds read high
Procedure, shortened: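 Test compounds were added to cln2 rad14 yeast cultures; inhibition of growth was then determined by comparison with vehicle treatment.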

[5] = NCI Yeast Anticancer Drug Screen. Data for the bub3 strain (AID 167); details: S. cerevisiae bub3 mutant strain, active compounds read high
Procedure, shortened: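 Screening used yeast with an engineered genetic alteration affecting cell cycle control. Compound-exposed cultures were compared with vehicle cultures, and reduced growth was taken as inhibition.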

[6] = NCI Yeast Anticancer Drug Screen. Data for the mlh1 rad18 strain (AID 175); details: S. cerevisiae mlh1 rad18 strain growth inhibition, active compounds read high
Procedure, shortened: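 Inhibition values reflect reduced growth of mutant yeast versus vehicle-treated controls following compound exposure; the mutations affect DNA damage repair.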

[7] = at 5.0 µM (retest, dose inferred, filed as 0.5)
[8] = at 50.0 µM (retest, dose inferred, filed as 5.0)

| Structure (SMILES) | growth inhibition [1, 7] [%] | growth inhibition [1, 8] | growth inhibition ([1]; at 50.0 µM) | growth inhibition [2, 7] [%] | growth inhibition [2, 8] | growth inhibition ([2]; at 50.0 µM) | growth inhibition [3, 7] [%] | growth inhibition [3, 8] | growth inhibition ([3]; at 50.0 µM) | growth inhibition [4, 7] [%] | growth inhibition [4, 8] | growth inhibition ([4]; at 50.0 µM) | growth inhibition [5, 7] [%] | growth inhibition [5, 8] | growth inhibition ([5]; at 50.0 µM) | growth inhibition [6, 7] [%] | growth inhibition [6, 8] | growth inhibition ([6]; at 50.0 µM) |
| --- | --- | --- | --- | --- | --- | --- | --- | --- | --- | --- | --- | --- | --- | --- | --- | --- | --- | --- |
| Cc1ccc2c(c1)C1(SCC(=O)N1c1ccc(Cl)cc1)C(=O)N2 (stereo not given) | 1 | 57% | 48.6% | 6 | 36% | 16.4% | 5 | 62% | 77.8% (active) | -1 | 28% | 20.8% | 4 | 74% (active) | 64.9% | -5 | 69% | 67.9% |
| O=C(Nc1ccccc1)ON=C1CCCCC1 | 3 | 75% (active) | 80% (active) | -31 | 36% | 63.6% | 3 | 68% | 94.2% (active) | 6 | 27% | 61.8% | 50 | 44% | 77.2% (active) | 5 | 62% | 89.6% (active) |
| CCN(CC)CCNC(=O)c1ccc2c(c1O)C(=O)c1ccccc1C2=O | 6 | 54% | 57.3% | 27 | 24% | 36% | 1 | 40% | 60.5% | -10 | 23% | 3.55% | -3 | 43% | 33% | 9 | 44% | 70% (active) |
| CC(C)Cc1cc2c(cc1O)CCC1C2CC[C@@]2(C)C1CC[C@@H]2O (stereo not given in full) | -10 | 97% (active) | 75.8% (active) | -17 | 95% (active) | 80.4% (active) | -12 | 97% (active) | 86.5% (active) | -22 | 98% (active) | 89.3% (active) | -34 | 97% (active) | 87% (active) | -11 | 97% (active) | 88.4% (active) |
| O=C(Nc1ccc(NC(=O)Nc2cc(C(=O)Nc3ccc(C4=NCCN4)cc3)ccc2C(=O)Nc2ccc(C3=NCCN3)cc2)cc1)Nc1cc(C(=O)Nc2ccc(C3=NCCN3)cc2)ccc1C(=O)Nc1ccc(C2=NCCN2)cc1 | 7 | -4% | 95.5% (active) | 0 | -6% | 94.5% (active) | 2 | -3% | 95.9% (active) | -1 | 1% | 95% (active) | 2 | 16% | 97% (active) | 7 | -2% | 96.5% (active) |
| O=C1C2=C(c3ccccc31)C(c1ccccc1Cl)NC(=S)N2 (stereo not given) | -5 | 11% | 82.2% (active) | -11 | 13% | 39.3% | -18 | -4% | 78.5% (active) | 20 | 40% | 63.4% | 14 | 60% | 70% (active) | -8 | 40% | 74.8% (active) |
| N#CC(C#N)=C(C1CC1)C1CC1 | -76 | 96% (active) | 0.4% | -42 | 94% (active) | -2.5% | -47 | 96% (active) | -1.9% | -56 | 92% (active) | 41.4% | -59 | 93% (active) | 11.8% | -95 | 94% (active) | -21.9% |
| c1ccc2cc3c(cc2c1)Nc1c2ccccc2nc2cccc-3c12 | 31 | 70% (active) | 54% | 17 | 57% | 70.5% (active) | 24 | 72% (active) | 79.4% (active) | 25 | 54% | 56.5% | 15 | 78% (active) | 81.3% (active) | 29 | 71% (active) | 89.8% (active) |
| O=C1c2ccc(S(=O)(=O)O)cc2C(=O)c2ccc(S(=O)(=O)O)cc21 | 3 | 23% | 49.3% | -1 | 21% | 25.5% | 5 | 36% | 47.5% | 2 | 26% | -62.8% | 1 | 19% | 55.4% | 4 | 31% | 74% (active) |
| CC(C)OP(=O)(OC(C)C)/C(=N/Nc1ccc([N+](=O)[O-])cc1)NNC(=O)c1ccccc1 | -24 | 61% | 95.2% (active) | -12 | 74% (active) | 95.7% (active) | -11 | 53% | 93.5% (active) | -21 | 67% | 87.2% (active) | -15 | 74% (active) | 94.9% (active) | 3 | 92% (active) | 94.6% (active) |
